Measured values reported in PubChem BioAssay AID1159580 (chemical genetic matrix, 2015).
Several values for one entry are separate records, joined by “and”; a condition that tells them apart may be missing. Equal entries are not always repeated. Out of some 5,500 compounds screened, about 2,000 (36%) were called active. Roughly 18% stayed inconclusive and do not appear here. No stated cut-off is given here; in the data, active means normalized growth mostly below about 0.91 (no sharp cut-off); inconclusive means no clear call, values can overlap the other calls; inactive means mostly above about 0.92. This is one part of the list.

Test: chemical genetic growth profiling, strain panel (AID 1159580);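 further: tested at 20 µM; growth read once vehicle control cultures reached saturation at 30 °C; 1 = growth at the plate median or of vehicle wells; lower values mean less growth of the strain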
Details: growth OD

Measured: normalized growth

NCCCC(=O)O
inactive: S. cerevisiae deletion strains, locus YAL013W, strain DEP1, hits give low values 1 and 0.982 | S. cerevisiae deletion strains, locus YAL040C, strain CLN3, hits give low values 0.965 | S. cerevisiae deletion strains, locus YBR021W, strain FUR4, hits give low values 1.01 | S. cerevisiae deletion strains, locus YBR229C, strain ROT2, hits give low values 1.01 | S. cerevisiae deletion strains, locus YCL029C, strain bik1, hits give low values 1.04 | S. cerevisiae deletion strains, locus YDL035C, strain GPR1, hits give low values 1.01 | S. cerevisiae deletion strains, locus YDL074C, strain BRE1, hits give low values 1.01 | S. cerevisiae deletion strains, locus YDL101C, strain DUN1, hits give low values 1.01 | S. cerevisiae deletion strains, locus YDL134C, strain PPH21, hits give low values 1.01 | S. cerevisiae deletion strains, locus YDL185W, strain tfp1, hits give low values 1.01 | S. cerevisiae deletion strains, locus YDL192W, strain arf1, hits give low values 1.02 | S. cerevisiae deletion strains, locus YDR101C, strain arx1, hits give low values 1.03 | S. cerevisiae deletion strains, locus YDR150W, strain NUM1, hits give low values 1.01 | S. cerevisiae deletion strains, locus YDR162C, strain NBP2, hits give low values 1 | S. cerevisiae deletion strains, locus YDR318W, strain mcm21, hits give low values 1.02 | S. cerevisiae deletion strains, locus YDR363W, strain ESC2, hits give low values 1.02 | S. cerevisiae deletion strains, locus YDR388W, hits give low values 1.02 | S. cerevisiae deletion strains, locus YDR502C, strain sam2, hits give low values 1.03 | S. cerevisiae deletion strains, locus YEL061C, strain CIN8, hits give low values 1 | S. cerevisiae deletion strains, locus YER002W, strain NOP16, hits give low values 0.993 | S. cerevisiae deletion strains, locus YER110C, hits give low values 1.04 | S. cerevisiae deletion strains, locus YER155C, strain BEM2, hits give low values 1.01 | S. cerevisiae deletion strains, locus YER167W, strain BCK2, hits give low values 1.01 | S. cerevisiae deletion strains, locus YGL078C, strain dbp3, hits give low values 1.03 | S. cerevisiae deletion strains, locus YGL086W, strain mad1, hits give low values 1.02 | S. cerevisiae deletion strains, locus YGL248W, strain PDE1, hits give low values 1.01 | S. cerevisiae deletion strains, locus YGR078C, strain PAC10, hits give low values 1.01 | S. cerevisiae deletion strains, locus YGR135W, strain pre9, hits give low values 1.04 | S. cerevisiae deletion strains, locus YGR229C, strain SMI1, hits give low values 1.03 and 0.998 | S. cerevisiae deletion strains, locus YGR252W, strain gcn5, hits give low values 1.07 | S. cerevisiae deletion strains, locus YHR030C, strain SLT2, hits give low values 1.01 | S. cerevisiae deletion strains, locus YHR079C, strain IRE1 (second series), hits give low values 1.02 | S. cerevisiae deletion strains, locus YHR079C, strain IRE1, hits give low values 0.994 | S. cerevisiae deletion strains, locus YHR094C, strain hxt1, hits give low values 1.02 | S. cerevisiae deletion strains, locus YHR129C, strain ARP1, hits give low values 1 | S. cerevisiae deletion strains, locus YHR200W, strain rpn10, hits give low values 1.02 | S. cerevisiae deletion strains, locus YIL066C, strain RNR3, hits give low values 1.01 | S. cerevisiae deletion strains, locus YIL073C, strain SPO22, hits give low values 1.06 | S. cerevisiae deletion strains, locus YIL125W, strain kgd1, hits give low values 1.02 | S. cerevisiae deletion strains, locus YIR030C, strain dcg1, hits give low values 1.04 | S. cerevisiae deletion strains, locus YJL095W, strain BCK1, hits give low values 1.01 and 0.999 | S. cerevisiae deletion strains, locus YJL134W, strain LCB3, hits give low values 1.01 | S. cerevisiae deletion strains, locus YJL168C, strain set2, hits give low values 1.03 | S. cerevisiae deletion strains, locus YJL187C, strain SWE1 (second series), hits give low values 1.01 | S. cerevisiae deletion strains, locus YJR043C, strain POL32, hits give low values 1 | S. cerevisiae deletion strains, locus YJR066W, strain TOR1, hits give low values 0.949 | S. cerevisiae deletion strains, locus YJR075W, strain HOC1, hits give low values 1.01 | S. cerevisiae deletion strains, locus YKL009W, strain mrt4, hits give low values 0.999 | S. cerevisiae deletion strains, locus YKL068W, hits give low values 1.01 | S. cerevisiae deletion strains, locus YKL085W, strain MDH1 (second series), hits give low values 1 | S. cerevisiae deletion strains, locus YKL085W, strain MDH1, hits give low values 1 | S. cerevisiae deletion strains, locus YKL190W, strain CNB1, hits give low values 1 | S. cerevisiae deletion strains, locus YKR001C, strain vps1, hits give low values 1.03 | S. cerevisiae deletion strains, locus YLR039C, strain RIC1, hits give low values 0.999 | S. cerevisiae deletion strains, locus YLR058C, strain SHM2, hits give low values 1.01 | S. cerevisiae deletion strains, locus YLR102C, strain apc9, hits give low values 1.03 | S. cerevisiae deletion strains, locus YLR113W, strain HOG1, hits give low values 0.996 | S. cerevisiae deletion strains, locus YLR262C, strain YPT6, hits give low values 1 | S. cerevisiae deletion strains, locus YLR268W, strain sec22, hits give low values 1.03 | S. cerevisiae deletion strains, locus YLR330W, strain CHS5, hits give low values 1 | S. cerevisiae deletion strains, locus YLR342W, strain FKS1 (second series), hits give low values 0.994 | S. cerevisiae deletion strains, locus YLR371W, strain rom2, hits give low values 1.03 | S. cerevisiae deletion strains, locus YLR418C, strain cdc73, hits give low values 1.08 | S. cerevisiae deletion strains, locus YML016C, strain PPZ1, hits give low values 1.01 | S. cerevisiae deletion strains, locus YML032C, strain rad52, hits give low values 1.04 | S. cerevisiae deletion strains, locus YML124C, strain tub3, hits give low values 1.03 | S. cerevisiae deletion strains, locus YMR078C, strain ctf18, hits give low values 1.03 | S. cerevisiae deletion strains, locus YMR223W, strain ubp8, hits give low values 1.02 | S. cerevisiae deletion strains, locus YMR263W, strain SAP30, hits give low values 1.01 | S. cerevisiae deletion strains, locus YMR307W, strain GAS1, hits give low values 1.02 | S. cerevisiae deletion strains, locus YNL067W, strain RPL9B, hits give low values 1.01 | S. cerevisiae deletion strains, locus YNL128W, strain TEP1, hits give low values 1.02 and 0.979 | S. cerevisiae deletion strains, locus YNL153C, strain GIM3, hits give low values 1.01 | S. cerevisiae deletion strains, locus YNL175C, strain NOP13, hits give low values 0.995 | S. cerevisiae deletion strains, locus YNL183C, strain NPR1, hits give low values 0.918 | S. cerevisiae deletion strains, locus YNL197C, strain WHI3, hits give low values 0.975 | S. cerevisiae deletion strains, locus YNL224C, strain SQS1, hits give low values 1.02 | S. cerevisiae deletion strains, locus YNL233W, strain BNI4, hits give low values 1 | S. cerevisiae deletion strains, locus YNL250W, strain rad50, hits give low values 1.03 | S. cerevisiae deletion strains, locus YNL271C, strain bni1, hits give low values 1.03 | S. cerevisiae deletion strains, locus YNL298W, strain CLA4, hits give low values 1.05 | S. cerevisiae deletion strains, locus YNL307C, strain MCK1, hits give low values 1.03 | S. cerevisiae deletion strains, locus YNL322C, strain KRE1, hits give low values 1.01 and 0.99 | S. cerevisiae deletion strains, locus YNR052C, strain pop2, hits give low values 1.02 | S. cerevisiae deletion strains, locus YOL006C, strain TOP1, hits give low values 1.03 | S. cerevisiae deletion strains, locus YOL012C, strain htz1 1.29 | S. cerevisiae deletion strains, locus YOL147C, strain pex11, hits give low values 1.04 | S. cerevisiae deletion strains, locus YOR061W, strain CKA2, hits give low values 1.01 | S. cerevisiae deletion strains, locus YOR069W, strain VPS5, hits give low values 1 | S. cerevisiae deletion strains, locus YOR083W, strain WHI5 (second series), hits give low values 0.99 | S. cerevisiae deletion strains, locus YOR136W, strain idh2, hits give low values 1.02 | S. cerevisiae deletion strains, locus YOR144C, strain elg1, hits give low values 1.03 | S. cerevisiae deletion strains, locus YOR184W, strain ser1, hits give low values 1.03 | S. cerevisiae deletion strains, locus YOR231W, strain MKK1, hits give low values 1 | S. cerevisiae deletion strains, locus YOR316C, strain cot1, hits give low values 1.03 | S. cerevisiae deletion strains, locus YPL055C, strain LGE1, hits give low values 1.03 | S. cerevisiae deletion strains, locus YPL241C, strain CIN2, hits give low values 0.999 | S. cerevisiae deletion strains, locus YPL256C, strain CLN2, hits give low values 0.985 | S. cerevisiae deletion strains, locus YPR119W, strain clb2, hits give low values 1.02 | S. cerevisiae deletion strains, locus YPR141C, strain kar3, hits give low values 1.02 | S. cerevisiae deletion strains, locus YPR163C, strain tif3, hits give low values 1.04 | S. cerevisiae deletion strains, locus YPR167C, strain met16, hits give low values 1.02 | S. cerevisiae deletion strains, strain wtn01, hits give low values 1.03 | S. cerevisiae strains, strain wild type, hits give low values 1.01
